The panel holds about 83,000 compounds, 20% with a hit somewhere; the sample as a whole holds those more often.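 Single-dose data. Exposure time 48 hours. Values below 10 considered active.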 Active and inactive are the calls of the source.
How the values were obtained:
Assay in all cases: NCI-60 one-dose screen, 48 h (100 = growth as untreated, 0 = no growth, -100 = all killed)
Details in all cases: 10 µM unless noted
SK-MEL-2 melanoma = tested on: SK-MEL-2 melanoma
EKVX NSCLC = tested on: EKVX NSCLC
SN12C renal = tested on: SN12C renal
UO-31 renal = tested on: UO-31 renal
TK-10 renal = tested on: TK-10 renal
ACHN renal = tested on: ACHN renal
CAKI-1 renal = tested on: CAKI-1 renal
A498 renal = tested on: A498 renal
CCRF-CEM leukemia = tested on: CCRF-CEM leukemia
MOLT-4 leukemia = tested on: MOLT-4 leukemia
SR leukemia = tested on: SR leukemia
OVCAR-8 ovarian = tested on: OVCAR-8 ovarian
OVCAR-5 ovarian = tested on: OVCAR-5 ovarian
OVCAR-4 ovarian = tested on: OVCAR-4 ovarian
SK-OV-3 ovarian = tested on: SK-OV-3 ovarian
IGROV1 ovarian = tested on: IGROV1 ovarian
OVCAR-3 ovarian = tested on: OVCAR-3 ovarian
HS 578T breast = tested on: HS 578T breast
NCI/ADR-RES ovarian = tested on: NCI/ADR-RES ovarian
RPMI-8226 leukemia = tested on: RPMI-8226 leukemia

Measured: growth

Oc1c(Cl)cc(Oc2cc(Cl)c(O)c(CN3CCOCC3)c2)cc1CN1CCOCC1
inactive: SK-MEL-2 melanoma 88.2% | EKVX NSCLC 90.5% | SN12C renal 95.4% | UO-31 renal 71.1% | TK-10 renal 95.1% | ACHN renal 84.9% | CAKI-1 renal 78% | A498 renal 84.7% | CCRF-CEM leukemia 107% | MOLT-4 leukemia 80.4% | SR leukemia 80.2% | OVCAR-8 ovarian 94.8% | OVCAR-5 ovarian 98% | OVCAR-4 ovarian 88.2% | SK-OV-3 ovarian 101% | IGROV1 ovarian 92.5% | OVCAR-3 ovarian 94.5% | HS 578T breast 93.5% | NCI/ADR-RES ovarian 84.8%

Nc1ccc2c(c1)Cc1cc(Cl)c(Cl)cc1-2
inactive: SK-MEL-2 melanoma 47.5% | EKVX NSCLC 48% | SN12C renal 57.2% | UO-31 renal 63.6% | TK-10 renal 101% | ACHN renal 66.8% | CAKI-1 renal 65.4% | A498 renal 60.1% | CCRF-CEM leukemia 32.2% | MOLT-4 leukemia 70.2% | SR leukemia 70.4% | OVCAR-8 ovarian 86.4% | OVCAR-5 ovarian 82.6% | OVCAR-4 ovarian 78.6% | SK-OV-3 ovarian 69.1% | IGROV1 ovarian 89.1% | HS 578T breast 67.9% | NCI/ADR-RES ovarian 62.9%
active: OVCAR-3 ovarian 7.25%

O=[N+]([O-])c1ccc(N=Nc2c(Cl)cc(O)cc2Cl)cc1
inactive: OVCAR-5 ovarian 25.3% | OVCAR-4 ovarian 12.1% | SK-OV-3 ovarian 13.3%
active: SK-MEL-2 melanoma -19.1% | EKVX NSCLC 1.71% | SN12C renal 0.728% | UO-31 renal -31.5% | TK-10 renal 9.62% | ACHN renal 1.34% | CAKI-1 renal -11.9% | A498 renal -26.4% | CCRF-CEM leukemia 8.97% | MOLT-4 leukemia -19% | SR leukemia 3.27% | OVCAR-8 ovarian 6.5% | IGROV1 ovarian 6.67% | OVCAR-3 ovarian -25.3% | HS 578T breast -20% | NCI/ADR-RES ovarian -19.7%

CC1=C([Se]CC(OC(=O)[C@@H](CSSC(C)(C)C)NC(=O)C(C)(C)C)C(=O)NCCCCCC(=O)OCc2ccccc2)C(=O)c2ccccc2C1=O (some centres undefined)
active: SK-MEL-2 melanoma -24.2% | EKVX NSCLC -24.2% | SN12C renal 2.42% | UO-31 renal -78.5% | TK-10 renal -29.3% | ACHN renal -10.9% | CAKI-1 renal -19.3% | A498 renal -5.18% | CCRF-CEM leukemia 3% | MOLT-4 leukemia 5.23% | RPMI-8226 leukemia -11% | OVCAR-5 ovarian -28.7% | SK-OV-3 ovarian -17.5% | IGROV1 ovarian -60.9% | OVCAR-3 ovarian 1.96% | NCI/ADR-RES ovarian -12.4%
inactive: SR leukemia 29.2% | OVCAR-4 ovarian 14.5%

COC(=O)CC1=C(c2ccc([N+](=O)[O-])cc2)CCC1=O
inactive: SK-MEL-2 melanoma 103% | EKVX NSCLC 94.5% | SN12C renal 103% | UO-31 renal 80.5% | TK-10 renal 107% | ACHN renal 102% | CAKI-1 renal 99.8% | A498 renal 69.5% | CCRF-CEM leukemia 95.3% | MOLT-4 leukemia 104% | SR leukemia 104% | OVCAR-8 ovarian 104% | OVCAR-5 ovarian 105% | OVCAR-4 ovarian 110% | SK-OV-3 ovarian 99.1% | IGROV1 ovarian 127% | OVCAR-3 ovarian 121% | HS 578T breast 114% | NCI/ADR-RES ovarian 109%

Cc1ccc(C(NC(=O)c2ccccc2)c2ccc3cccnc3c2O)cc1 (centres undefined)
inactive: SK-MEL-2 melanoma 18.5% | EKVX NSCLC 17.3% | SN12C renal 14.1% | TK-10 renal 16% | A498 renal 24.9% | SR leukemia 11% | RPMI-8226 leukemia 14.9% | OVCAR-5 ovarian 44.8% | OVCAR-4 ovarian 19.8% | SK-OV-3 ovarian 19.3% | IGROV1 ovarian 17.1% | OVCAR-3 ovarian 31.5% | HS 578T breast 69.5% | NCI/ADR-RES ovarian 14%
active: UO-31 renal -3.13% | ACHN renal 8.26% | CAKI-1 renal 9.05% | CCRF-CEM leukemia 5.39% | MOLT-4 leukemia 8.31%

COc1ccc(C2CC(c3ccc4c(c3)OCO4)=NN2C=O)cc1 (centres undefined)
inactive: SK-MEL-2 melanoma 100% | EKVX NSCLC 91.7% | SN12C renal 106% | UO-31 renal 87.4% | TK-10 renal 93.4% | ACHN renal 103% | CAKI-1 renal 102% | A498 renal 91.2% | CCRF-CEM leukemia 93.9% | MOLT-4 leukemia 101% | SR leukemia 100% | OVCAR-8 ovarian 106% | OVCAR-5 ovarian 110% | OVCAR-4 ovarian 92.8% | SK-OV-3 ovarian 108% | IGROV1 ovarian 127% | OVCAR-3 ovarian 128% | HS 578T breast 115% | NCI/ADR-RES ovarian 103%

O=C1OC2(c3ccccc31)c1ccccc1-c1ccccc12
inactive: SK-MEL-2 melanoma 65% | EKVX NSCLC 87.9% | SN12C renal 90.4% | UO-31 renal 65.7% | TK-10 renal 82.7% | ACHN renal 101% | CAKI-1 renal 62.3% | A498 renal 69.8% | CCRF-CEM leukemia 72.4% | MOLT-4 leukemia 82.9% | SR leukemia 41.4% | OVCAR-8 ovarian 101% | OVCAR-5 ovarian 88.4% | OVCAR-4 ovarian 82.9% | SK-OV-3 ovarian 91.7% | IGROV1 ovarian 90.6% | OVCAR-3 ovarian 93.6% | HS 578T breast 83.4% | NCI/ADR-RES ovarian 90.8%

CCOC(=O)C1C(=O)NC(C(=O)OCC)(C(=O)OCC)C1CC (centres undefined)
inactive: SK-MEL-2 melanoma 110% | EKVX NSCLC 117% | SN12C renal 100% | UO-31 renal 89.5% | TK-10 renal 115% | ACHN renal 104% | CAKI-1 renal 99.9% | A498 renal 104% | CCRF-CEM leukemia 109% | MOLT-4 leukemia 113% | SR leukemia 107% | OVCAR-8 ovarian 108% | OVCAR-5 ovarian 105% | OVCAR-4 ovarian 110% | SK-OV-3 ovarian 112% | IGROV1 ovarian 124% | OVCAR-3 ovarian 125% | HS 578T breast 129% | NCI/ADR-RES ovarian 113%

CCOC(=O)OCC(=O)[C@@]1(O)CC[C@H]2[C@@H]3CCC4=CC(=O)CC[C@]4(C)[C@H]3[C@@H](O)C[C@@]21C
inactive: SK-MEL-2 melanoma 102% | EKVX NSCLC 85.4% | SN12C renal 87.2% | UO-31 renal 76.2% | TK-10 renal 96.4% | ACHN renal 99.3% | CAKI-1 renal 90.9% | A498 renal 98.8% | CCRF-CEM leukemia 84.6% | MOLT-4 leukemia 93.2% | SR leukemia 109% | RPMI-8226 leukemia 64.3% | OVCAR-5 ovarian 83.2% | OVCAR-4 ovarian 104% | SK-OV-3 ovarian 68.4% | IGROV1 ovarian 87.5% | OVCAR-3 ovarian 112% | HS 578T breast 123% | NCI/ADR-RES ovarian 91%

O=C1Nc2ccc(Cl)cc2/C1=C/c1cccs1
inactive: SK-MEL-2 melanoma 108% | EKVX NSCLC 68.3% | SN12C renal 87.9% | UO-31 renal 44.8% | TK-10 renal 120% | ACHN renal 88.2% | CAKI-1 renal 79.5% | A498 renal 97.5% | CCRF-CEM leukemia 102% | MOLT-4 leukemia 91% | SR leukemia 99.4% | RPMI-8226 leukemia 100% | OVCAR-5 ovarian 110% | OVCAR-4 ovarian 35.9% | SK-OV-3 ovarian 93.6% | IGROV1 ovarian 65.1% | OVCAR-3 ovarian 87.8% | HS 578T breast 96.2% | NCI/ADR-RES ovarian 92.8%

CC(=O)Nc1ccc(C(=O)COc2ccc(/C=C3\CCc4ccccc4C3=O)cc2)cc1
inactive: SK-MEL-2 melanoma 77.8% | EKVX NSCLC 99.8% | SN12C renal 103% | UO-31 renal 33.2% | TK-10 renal 112% | ACHN renal 103% | CAKI-1 renal 94.8% | A498 renal 66.3% | CCRF-CEM leukemia 89.4% | MOLT-4 leukemia 78.8% | SR leukemia 84.4% | RPMI-8226 leukemia 83.3% | OVCAR-8 ovarian 98.8% | OVCAR-5 ovarian 101% | OVCAR-4 ovarian 104% | SK-OV-3 ovarian 117% | HS 578T breast 99% | NCI/ADR-RES ovarian 96.2%

COCCCNS(=O)(=O)c1ncnc2nc[nH]c12
inactive: SK-MEL-2 melanoma 147% | EKVX NSCLC 101% | SN12C renal 114% | UO-31 renal 96.9% | TK-10 renal 140% | ACHN renal 118% | CAKI-1 renal 101% | A498 renal 87% | CCRF-CEM leukemia 101% | MOLT-4 leukemia 102% | SR leukemia 108% | RPMI-8226 leukemia 107% | OVCAR-5 ovarian 100% | OVCAR-4 ovarian 113% | SK-OV-3 ovarian 121% | IGROV1 ovarian 142% | NCI/ADR-RES ovarian 99.5%

O=C(O)c1ccc2cccnc2c1O
inactive: EKVX NSCLC 18.8% | TK-10 renal 13.2% | A498 renal 13.6% | CCRF-CEM leukemia 10.3% | MOLT-4 leukemia 11.2% | OVCAR-8 ovarian 13.6% | OVCAR-5 ovarian 24.2% | OVCAR-4 ovarian 17.7%
active: SK-MEL-2 melanoma 4.77% | SN12C renal 7.06% | UO-31 renal -5.79% | ACHN renal 7.69% | CAKI-1 renal 4.24% | SR leukemia 5.47% | SK-OV-3 ovarian -10.7% | IGROV1 ovarian 5.01% | OVCAR-3 ovarian 1.49% | NCI/ADR-RES ovarian -1.54%

O=C1NC(=S)S/C1=C\c1cc(Br)ccc1O
inactive: SK-MEL-2 melanoma 100% | EKVX NSCLC 107% | SN12C renal 102% | UO-31 renal 67.6% | TK-10 renal 107% | ACHN renal 93.5% | CAKI-1 renal 99.5% | A498 renal 76% | CCRF-CEM leukemia 79.2% | MOLT-4 leukemia 107% | SR leukemia 95.7% | OVCAR-8 ovarian 103% | OVCAR-5 ovarian 91.6% | OVCAR-4 ovarian 115% | SK-OV-3 ovarian 91.3% | IGROV1 ovarian 110% | OVCAR-3 ovarian 103% | NCI/ADR-RES ovarian 102%

C=C1CCC2C3(C)COC(c4ccccc4)OC3CCC2(C)C1C/C=C1/C(=O)OCC1OC(C)=O (centres undefined)
active: CCRF-CEM leukemia 2.16%
inactive: SK-MEL-2 melanoma 95.1% | EKVX NSCLC 104% | SN12C renal 80.6% | UO-31 renal 81.6% | TK-10 renal 56.8% | ACHN renal 92.4% | CAKI-1 renal 106% | A498 renal 103% | MOLT-4 leukemia 77.1% | SR leukemia 78.2% | OVCAR-8 ovarian 41.9% | OVCAR-5 ovarian 120% | OVCAR-4 ovarian 82.3% | SK-OV-3 ovarian 131% | IGROV1 ovarian 86.8% | NCI/ADR-RES ovarian 61.3%

CCOC(=O)Nc1ccc2c3c(cccc13)-c1ccccc1-2
inactive: SK-MEL-2 melanoma 24.8% | EKVX NSCLC 48.4% | SN12C renal 42.2% | UO-31 renal 21.1% | TK-10 renal 45.5% | ACHN renal 50.6% | CAKI-1 renal 16.5% | A498 renal 76.2% | CCRF-CEM leukemia 55.4% | MOLT-4 leukemia 36% | SR leukemia 13.6% | OVCAR-5 ovarian 63.6% | OVCAR-4 ovarian 48.5% | SK-OV-3 ovarian 62.7% | IGROV1 ovarian 20.9% | HS 578T breast 16.6%
active: OVCAR-3 ovarian -19.8% | NCI/ADR-RES ovarian 7.96%

Source: PubChem BioAssay (NCI)
